According to the supplement of paper PMC11732987, “Enantioselective OTUD7B fragment discovery through chemoproteomics screening and high-throughput optimisation” (Communications Chemistry, 2025):

Columns and labels:
Experiment in all cases: log2 ratio of Biotin-Ahx-Ub-VS probe labelling (fragment/DMSO); higher = less target engagement (more negative = stronger competition), active = hit call of the paper (q ≤ 0.05, log2 ratio ≤ -1)
Settings in all cases: compound concentration: 200 uM; treatment time: 3 h
USP34 = USP34 (UniProt Q70CQ2)
Chain of USP34 (Q70CQ2 whole entry, the tested form may be a part): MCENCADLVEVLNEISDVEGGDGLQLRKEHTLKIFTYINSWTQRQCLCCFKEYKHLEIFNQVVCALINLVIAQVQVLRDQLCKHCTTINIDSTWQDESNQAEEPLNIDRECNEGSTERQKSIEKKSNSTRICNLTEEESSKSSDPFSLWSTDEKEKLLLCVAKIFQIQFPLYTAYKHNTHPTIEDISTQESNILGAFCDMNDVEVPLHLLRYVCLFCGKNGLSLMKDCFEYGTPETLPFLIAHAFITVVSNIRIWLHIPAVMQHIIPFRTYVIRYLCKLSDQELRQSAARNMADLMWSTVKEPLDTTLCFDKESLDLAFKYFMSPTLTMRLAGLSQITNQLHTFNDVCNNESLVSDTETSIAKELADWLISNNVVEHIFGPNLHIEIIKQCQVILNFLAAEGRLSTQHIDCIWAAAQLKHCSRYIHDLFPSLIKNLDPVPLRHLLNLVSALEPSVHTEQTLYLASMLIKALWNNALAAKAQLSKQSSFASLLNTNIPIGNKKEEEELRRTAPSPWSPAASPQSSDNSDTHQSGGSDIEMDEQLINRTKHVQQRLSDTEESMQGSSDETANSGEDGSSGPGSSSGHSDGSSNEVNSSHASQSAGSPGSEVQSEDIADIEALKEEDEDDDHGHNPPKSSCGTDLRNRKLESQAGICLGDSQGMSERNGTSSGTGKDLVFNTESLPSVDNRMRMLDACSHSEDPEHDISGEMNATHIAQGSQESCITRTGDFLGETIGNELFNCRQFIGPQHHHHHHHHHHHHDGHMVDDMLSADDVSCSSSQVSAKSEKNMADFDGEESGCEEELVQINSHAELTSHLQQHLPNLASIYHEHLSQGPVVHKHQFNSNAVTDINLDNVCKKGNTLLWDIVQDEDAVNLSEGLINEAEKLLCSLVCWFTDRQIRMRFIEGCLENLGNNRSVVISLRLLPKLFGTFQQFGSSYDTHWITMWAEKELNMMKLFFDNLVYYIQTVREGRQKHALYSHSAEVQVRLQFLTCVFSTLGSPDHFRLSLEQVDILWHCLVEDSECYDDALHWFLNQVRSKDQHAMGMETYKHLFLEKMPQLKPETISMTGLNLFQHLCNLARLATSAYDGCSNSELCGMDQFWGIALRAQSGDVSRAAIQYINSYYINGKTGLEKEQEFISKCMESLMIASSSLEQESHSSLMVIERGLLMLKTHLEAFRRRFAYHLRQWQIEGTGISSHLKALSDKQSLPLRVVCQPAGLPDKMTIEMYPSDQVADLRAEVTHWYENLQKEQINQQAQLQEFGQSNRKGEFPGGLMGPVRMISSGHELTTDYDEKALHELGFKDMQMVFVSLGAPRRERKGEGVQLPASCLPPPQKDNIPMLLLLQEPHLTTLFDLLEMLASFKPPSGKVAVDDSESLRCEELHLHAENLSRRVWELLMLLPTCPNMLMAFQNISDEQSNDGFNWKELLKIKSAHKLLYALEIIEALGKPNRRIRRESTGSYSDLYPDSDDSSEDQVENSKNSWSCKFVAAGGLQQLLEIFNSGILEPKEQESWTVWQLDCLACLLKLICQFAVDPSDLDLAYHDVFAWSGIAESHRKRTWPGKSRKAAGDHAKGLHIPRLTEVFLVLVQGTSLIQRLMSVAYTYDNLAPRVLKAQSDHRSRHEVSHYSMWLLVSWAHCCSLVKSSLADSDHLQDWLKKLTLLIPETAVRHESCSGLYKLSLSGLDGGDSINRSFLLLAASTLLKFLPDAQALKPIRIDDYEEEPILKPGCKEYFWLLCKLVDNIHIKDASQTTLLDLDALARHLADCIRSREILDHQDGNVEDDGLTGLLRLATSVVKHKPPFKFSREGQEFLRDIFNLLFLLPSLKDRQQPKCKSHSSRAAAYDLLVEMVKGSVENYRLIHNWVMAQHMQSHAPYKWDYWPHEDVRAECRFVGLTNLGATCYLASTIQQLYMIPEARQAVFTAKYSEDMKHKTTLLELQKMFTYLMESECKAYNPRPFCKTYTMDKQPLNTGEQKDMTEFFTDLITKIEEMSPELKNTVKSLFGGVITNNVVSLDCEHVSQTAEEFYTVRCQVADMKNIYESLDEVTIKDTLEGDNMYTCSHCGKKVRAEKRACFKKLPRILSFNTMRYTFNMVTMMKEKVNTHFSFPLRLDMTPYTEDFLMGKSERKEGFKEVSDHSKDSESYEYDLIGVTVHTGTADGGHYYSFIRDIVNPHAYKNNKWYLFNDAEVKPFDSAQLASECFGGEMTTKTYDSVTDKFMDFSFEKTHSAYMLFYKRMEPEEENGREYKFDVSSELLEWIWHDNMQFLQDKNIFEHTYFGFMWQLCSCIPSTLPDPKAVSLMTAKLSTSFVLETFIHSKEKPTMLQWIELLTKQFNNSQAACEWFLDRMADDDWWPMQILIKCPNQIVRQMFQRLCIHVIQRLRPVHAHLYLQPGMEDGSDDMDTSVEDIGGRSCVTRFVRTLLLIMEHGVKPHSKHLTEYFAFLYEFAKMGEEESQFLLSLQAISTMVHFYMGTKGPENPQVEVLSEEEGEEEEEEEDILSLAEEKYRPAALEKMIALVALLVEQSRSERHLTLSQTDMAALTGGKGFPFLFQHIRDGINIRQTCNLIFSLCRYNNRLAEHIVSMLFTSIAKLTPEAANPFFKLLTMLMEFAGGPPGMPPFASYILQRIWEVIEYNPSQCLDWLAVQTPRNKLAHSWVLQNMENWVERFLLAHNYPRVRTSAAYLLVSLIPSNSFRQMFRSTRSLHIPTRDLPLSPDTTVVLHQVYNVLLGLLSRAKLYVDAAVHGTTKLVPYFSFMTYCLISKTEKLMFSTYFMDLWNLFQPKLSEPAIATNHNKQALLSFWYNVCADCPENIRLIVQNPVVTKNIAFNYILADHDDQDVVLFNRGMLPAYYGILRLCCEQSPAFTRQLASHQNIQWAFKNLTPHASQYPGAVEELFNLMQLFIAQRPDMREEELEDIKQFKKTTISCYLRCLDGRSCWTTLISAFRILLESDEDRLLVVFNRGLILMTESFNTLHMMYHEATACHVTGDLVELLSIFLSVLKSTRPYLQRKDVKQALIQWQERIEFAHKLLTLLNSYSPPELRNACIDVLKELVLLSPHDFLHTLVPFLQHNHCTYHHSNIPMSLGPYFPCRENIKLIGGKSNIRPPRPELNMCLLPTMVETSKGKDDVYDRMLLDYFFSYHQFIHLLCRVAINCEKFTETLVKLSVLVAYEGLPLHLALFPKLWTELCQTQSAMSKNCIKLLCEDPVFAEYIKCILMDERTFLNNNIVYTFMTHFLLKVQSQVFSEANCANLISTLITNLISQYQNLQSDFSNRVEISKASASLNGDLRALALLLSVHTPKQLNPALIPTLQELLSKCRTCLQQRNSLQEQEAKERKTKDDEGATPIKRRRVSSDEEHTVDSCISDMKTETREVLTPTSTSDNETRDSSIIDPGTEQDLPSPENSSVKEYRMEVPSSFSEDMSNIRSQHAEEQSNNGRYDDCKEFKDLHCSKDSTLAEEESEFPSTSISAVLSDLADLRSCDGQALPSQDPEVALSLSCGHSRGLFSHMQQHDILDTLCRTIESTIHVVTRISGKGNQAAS
Procedure, shortened: (§1)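 Global-median-normalised Spectronaut label-free quantities were compared by unpaired t-test, and values are average log2 ratios of fragment over vehicle. Only proteins with ≥2 unique peptides were used. HEK293T lysate (495 µg per sample) was treated in triplicate with fragment at 200 µM or vehicle for 3 h and then with Biotin-Ahx-Ub-VS at 0.5 µM final for 1 h. Labelled DUBs were then NeutrAvidin-enriched, digested with LysC and trypsin, and run by diaPASEF LC-MS/MS.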

USP36 = target: T1, USP36 (UniProt Q9P275)
T1 sequence (whole entry): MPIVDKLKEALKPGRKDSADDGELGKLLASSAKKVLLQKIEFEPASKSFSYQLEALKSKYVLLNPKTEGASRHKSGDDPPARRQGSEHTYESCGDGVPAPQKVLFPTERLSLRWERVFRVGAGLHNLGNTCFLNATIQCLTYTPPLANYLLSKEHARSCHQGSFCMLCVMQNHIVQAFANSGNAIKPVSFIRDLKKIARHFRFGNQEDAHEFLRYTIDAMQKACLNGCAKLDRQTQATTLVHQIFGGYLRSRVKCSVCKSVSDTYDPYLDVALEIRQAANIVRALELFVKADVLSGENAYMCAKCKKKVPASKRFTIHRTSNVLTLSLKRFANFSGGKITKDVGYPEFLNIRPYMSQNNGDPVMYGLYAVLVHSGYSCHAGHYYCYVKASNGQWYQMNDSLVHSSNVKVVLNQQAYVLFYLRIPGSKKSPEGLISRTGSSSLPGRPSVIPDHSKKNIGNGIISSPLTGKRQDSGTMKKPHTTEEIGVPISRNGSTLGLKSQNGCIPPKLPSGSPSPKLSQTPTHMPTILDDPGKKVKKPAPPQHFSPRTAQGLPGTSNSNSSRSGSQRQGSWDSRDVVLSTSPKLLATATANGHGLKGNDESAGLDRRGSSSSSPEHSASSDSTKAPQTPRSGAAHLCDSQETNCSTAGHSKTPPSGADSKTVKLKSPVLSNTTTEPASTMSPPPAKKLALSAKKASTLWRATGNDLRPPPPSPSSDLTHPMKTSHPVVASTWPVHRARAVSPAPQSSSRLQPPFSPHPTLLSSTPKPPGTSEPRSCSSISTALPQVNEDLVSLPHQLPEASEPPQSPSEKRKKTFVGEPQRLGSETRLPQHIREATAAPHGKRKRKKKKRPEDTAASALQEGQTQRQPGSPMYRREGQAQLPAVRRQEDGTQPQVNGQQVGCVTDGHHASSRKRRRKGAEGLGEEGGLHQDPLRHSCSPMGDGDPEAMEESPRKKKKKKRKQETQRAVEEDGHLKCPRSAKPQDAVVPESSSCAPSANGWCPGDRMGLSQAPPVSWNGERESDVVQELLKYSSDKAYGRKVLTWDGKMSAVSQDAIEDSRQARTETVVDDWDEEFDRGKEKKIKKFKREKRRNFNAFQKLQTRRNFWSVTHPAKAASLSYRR
Procedure, shortened: as §1

USP38 = target: T2, USP38 (UniProt Q8NB14)
T2 sequence (whole entry): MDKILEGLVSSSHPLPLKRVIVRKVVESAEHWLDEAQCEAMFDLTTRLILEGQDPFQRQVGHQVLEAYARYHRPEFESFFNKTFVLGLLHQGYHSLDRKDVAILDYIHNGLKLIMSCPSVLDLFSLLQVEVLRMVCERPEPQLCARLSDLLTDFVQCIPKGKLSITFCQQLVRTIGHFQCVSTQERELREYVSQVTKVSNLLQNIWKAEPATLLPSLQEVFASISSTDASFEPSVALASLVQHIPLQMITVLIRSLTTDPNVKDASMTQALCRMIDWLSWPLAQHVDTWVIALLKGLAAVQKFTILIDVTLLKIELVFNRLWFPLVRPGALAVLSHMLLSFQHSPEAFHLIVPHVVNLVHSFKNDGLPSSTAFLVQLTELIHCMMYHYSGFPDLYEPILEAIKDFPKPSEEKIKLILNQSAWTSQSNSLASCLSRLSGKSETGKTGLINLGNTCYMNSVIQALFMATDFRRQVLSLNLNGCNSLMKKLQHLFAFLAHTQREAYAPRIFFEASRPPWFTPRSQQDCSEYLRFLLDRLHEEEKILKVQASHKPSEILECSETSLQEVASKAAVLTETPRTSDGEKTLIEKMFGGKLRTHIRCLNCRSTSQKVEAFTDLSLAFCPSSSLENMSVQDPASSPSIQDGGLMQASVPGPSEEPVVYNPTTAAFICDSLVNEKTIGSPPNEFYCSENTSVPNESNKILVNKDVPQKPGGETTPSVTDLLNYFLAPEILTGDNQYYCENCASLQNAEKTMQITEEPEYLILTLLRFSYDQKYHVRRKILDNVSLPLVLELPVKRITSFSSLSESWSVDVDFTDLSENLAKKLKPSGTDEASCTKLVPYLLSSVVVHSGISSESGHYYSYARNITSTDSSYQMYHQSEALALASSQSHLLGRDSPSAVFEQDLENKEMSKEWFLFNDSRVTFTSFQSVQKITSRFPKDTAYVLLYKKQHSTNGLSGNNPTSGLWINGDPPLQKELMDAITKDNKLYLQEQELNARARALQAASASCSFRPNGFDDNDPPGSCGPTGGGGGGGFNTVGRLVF
Procedure, shortened: as §1

USP39 = target: T3, USP39 (UniProt Q53GS9)
T3 sequence (whole entry): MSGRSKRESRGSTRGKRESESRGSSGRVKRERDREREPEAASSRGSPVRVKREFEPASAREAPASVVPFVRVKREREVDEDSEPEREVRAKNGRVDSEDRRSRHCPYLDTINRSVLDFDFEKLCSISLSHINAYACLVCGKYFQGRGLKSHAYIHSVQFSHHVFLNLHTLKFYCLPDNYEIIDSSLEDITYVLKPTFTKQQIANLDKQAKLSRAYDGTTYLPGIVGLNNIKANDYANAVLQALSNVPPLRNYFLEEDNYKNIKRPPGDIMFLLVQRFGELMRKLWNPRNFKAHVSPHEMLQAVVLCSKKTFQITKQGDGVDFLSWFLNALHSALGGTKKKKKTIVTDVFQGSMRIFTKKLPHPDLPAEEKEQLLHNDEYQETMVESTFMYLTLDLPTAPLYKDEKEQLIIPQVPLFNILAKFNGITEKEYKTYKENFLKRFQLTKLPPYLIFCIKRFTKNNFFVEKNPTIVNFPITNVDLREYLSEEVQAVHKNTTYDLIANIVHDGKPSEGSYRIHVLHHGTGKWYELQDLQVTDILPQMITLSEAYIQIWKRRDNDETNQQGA
Procedure, shortened: as §1

USP4 = target: T4, USP4 (UniProt Q13107)
T4 sequence (whole entry): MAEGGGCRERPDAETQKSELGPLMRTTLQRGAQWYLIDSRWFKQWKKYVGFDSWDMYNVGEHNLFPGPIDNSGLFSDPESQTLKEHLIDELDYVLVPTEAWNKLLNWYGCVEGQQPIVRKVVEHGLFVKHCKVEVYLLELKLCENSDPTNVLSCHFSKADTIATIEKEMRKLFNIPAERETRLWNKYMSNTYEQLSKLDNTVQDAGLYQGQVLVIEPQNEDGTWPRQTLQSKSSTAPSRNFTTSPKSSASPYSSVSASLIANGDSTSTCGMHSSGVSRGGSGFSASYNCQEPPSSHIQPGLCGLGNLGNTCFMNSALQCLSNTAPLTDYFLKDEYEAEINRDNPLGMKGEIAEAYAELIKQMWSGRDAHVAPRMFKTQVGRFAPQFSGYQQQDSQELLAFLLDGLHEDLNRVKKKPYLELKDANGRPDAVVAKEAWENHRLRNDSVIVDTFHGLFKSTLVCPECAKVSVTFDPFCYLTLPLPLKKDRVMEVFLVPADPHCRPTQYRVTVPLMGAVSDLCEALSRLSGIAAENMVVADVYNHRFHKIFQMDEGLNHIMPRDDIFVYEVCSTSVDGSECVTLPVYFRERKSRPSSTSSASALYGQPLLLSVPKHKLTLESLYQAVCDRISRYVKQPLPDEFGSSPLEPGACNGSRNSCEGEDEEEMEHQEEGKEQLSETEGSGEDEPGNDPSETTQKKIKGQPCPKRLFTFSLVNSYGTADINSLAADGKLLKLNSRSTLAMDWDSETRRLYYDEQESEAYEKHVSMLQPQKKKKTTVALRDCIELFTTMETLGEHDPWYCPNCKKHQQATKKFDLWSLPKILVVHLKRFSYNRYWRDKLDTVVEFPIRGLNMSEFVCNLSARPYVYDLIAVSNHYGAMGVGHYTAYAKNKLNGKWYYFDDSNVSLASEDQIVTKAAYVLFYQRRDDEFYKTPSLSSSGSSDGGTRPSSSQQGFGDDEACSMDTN
Procedure, shortened: as §1

Measured: log2 ratio of Biotin-Ahx-Ub-VS probe labelling

CN(Cc1nc2ccccc2[nH]1)C(=O)CCl.Cl
inactive: USP34 -0.266 | USP36 0.0504 | USP38 0.056 | USP39 0.391 | USP4 -0.0216
